Experimental data as given in PubChem BioAssay (NCATS).
Records with an inconclusive call do not appear. Unmarked numbers belong to inactive results. The call rests on the fitted dose curve; in most records, active means well fitted inhibition curve with a large enough effect; inconclusive means small, poorly fitted or top-dose-only effect; inactive means flat fitted curve, though single readings scatter.

target: Calcium and integrin-binding protein 1 (Homo sapiens) (UniProt Q99828); assay: Primary qHTS for Identification of Calcium Integrin Binding Protein 1 (CIB1) Competitor (AID 1508620); details: CIB1-GST / FITC-alphaIIb peptide fluorescence polarization; series mostly up to 114 µM; activity change, negative = inhibition: at the top concentration;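 further: GST tagged CIB1 binding a fluorescein labelled alphaIIb integrin peptide tracer; top concentration of the series differs between compounds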
Description: Assay Provider: Ulhas P. Naik, PhD Sidney Kimmel Medical College Thomas Jefferson University, Philadelphia, PA Primary function of platelets is to maintain hemostasis. At the site of vascular injury, platelets adhere to adhesive proteins such as collagen and von Willebrand factor. Adherent platelets are activated and generate soluble platelet agonists such as thrombin, ADP and thromboxane A2. Following exposure of circulating platelets to these agonists, results in platelet shape change, granule secretion and activation of platelet integrin alphaIIb-beta3. Ligand binding to activated integrin alphaIIb-beta3 triggers outside-in signaling, leading to platelet aggregation, stabilization of platelet plug, and clot retraction. Upon atherosclerotic plaque rupture also causes platelet plug formation, which underlies a number of cardiovascular diseases such as myocardial infraction and stroke. A number of anti-platelet drugs such as aspirin, clopidogrel, prasugrel, vorapaxar, and eptifibatide are currently available to prevent the thrombotic complications. However, these anti-platelet agents have several limitations including inherent variability in individual responses, developing resistance, and serious bleeding side effects. For these reasons they are not suitable for long-term protection. Based on the experiences with current anti-platelet drugs, it appears that the most useful therapeutic approach is to intersect the secondary responses such as integrin outside-in signaling or recruitment of platelets by TxA2 and secreted ADP. Compounds, which can largely preserve the primary hemostatic function of platelets but inhibit secondary response will be most desired therapeutic agents for treatment of cardiovascular disease. CIB1 is a calcium integrin binding protein, which specifically interact with the alphaIIb subunit of integrin alphaIIb-beta3. Binding of CIB1 to alphaIIb regulates the outside-in signaling in platelets, which is needed for thrombus stabilization and thrombus growth. […] Therefore, we propose that discovery of a small molecule that can prevent the association of CIB1 and alphaIIb-beta3 will be a potential anti-platelet agent that can block the thrombus formation without undue effect on hemostasis. Reference: [1] Naik MU, Nigam A, Manrai P, et al. CIB1 deficiency results in impaired thrombosis: the potential role of CIB1 in outside-in signaling through integrin alpha IIb beta 3. J Thromb Haemost.
PROTOCOL TABLES SEQUENCE No. (1, 2, 3, etc.); […] (e.g., Cells, Incubation, Reagent, etc.); VALUE and DESCRIPTION. 1; Reagent; 3 uL; Protein or buffer (4/3x) 2; Compound; 46 nL; Control inhibitor / compound library 3; Time; 15 min; Room temperature incubation 4; Reagent; 1 uL; Fluorescent labeled peptide (4x) 5; Time; 1000 rpm; Centrifuge 6; Time; 15 min; Room temperature incubation 7; Detection; Ex 480/ Em 540; ViewLux Fluorescence Read NOTES (numbers refer to sequence above) 1; Protein Mixture: C1B1-GST (final concentrations of 1 uM). […] 3; Room temperature incubation. 4; Fluorescent Labeled Peptide: FITC-aIIb (final concentration of 100 nM). Sequence of alphaIIb peptide: Acetyl-[…]-FITC (purity is 95.83%). 5; Centrifuge 1000 rpm (164 g) for 15 seconds. 6; Room temperature incubation. 7; ViewLux Fluorescent Polization Read: excitation = 480(20) / emission = 540(25) S and P; FITC Dichroic mirror.
On the % scale 0 is the no-effect control and ±100 the full control effect.

Sequence of Calcium and integrin-binding protein 1 (Homo sapiens) (Q99828 whole entry, looked up): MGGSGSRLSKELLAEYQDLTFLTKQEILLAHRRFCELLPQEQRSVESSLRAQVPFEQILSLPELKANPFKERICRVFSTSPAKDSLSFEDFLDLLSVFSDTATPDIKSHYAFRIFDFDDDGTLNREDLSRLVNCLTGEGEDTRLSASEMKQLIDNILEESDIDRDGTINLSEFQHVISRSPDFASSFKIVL

SMILES | activity change, negative = inhibition
C[C@@H]1O[C@@H](O[C@H]2[C@H](OC(=O)[C@]34CCC(C)(C)C[C@H]3C3=CCC5[C@@]6(C)C[C@H](O)[C@H](O[C@@H]7O[C@H](CO)[C@@H](O[C@H]8OC[C@](O)(CO)[C@H]8O)[C@H](O)[C@H]7O)[C@@](C)(CO)C6[C@H](O)C[C@@]5(C)[C@]3(C)C[C@H]4O)OC[C@H](O)[C@@H]2O)[C@H](O)[C@H](O)[C@H]1O[C@@H]1OC[C@@H](O)[C@H](O[C@@H]2OC[C@](O)(CO)[C@H]2O)[C@H]1O (stereo not given in full) | -2.92% [at 12.4 µM]
C=CC(=O)Nc1cccc(Nc2nc(Nc3ccc(N4CCN(C(C)=O)CC4)cc3OC)ncc2C(F)(F)F)c1 | -14.2%
O=C(Nc1ccccc1-c1cn2c(CN3CCNCC3)csc2n1)c1ccc2ccccc2n1 | -6.04%
CC(=O)O[C@]1(C(C)=O)CC[C@H]2[C@@H]3C[C@H](C)C4=CC(=O)C=C[C@]4(C)[C@@]3(F)[C@@H](O)C[C@@]21C | 2.05%
CC(C)=CCCC1(C)C=Cc2c(c(C)cc3c2[nH]c2ccccc23)O1 (stereo not given) | 2.95% [at 57.7 µM]
O=C(c1ccc(/C=C/c2n[nH]c3ccccc23)cc1)N1CCNCC1 | 5.11%
NC1CCCCN(c2c(F)cc3c(=O)c(C(=O)O)cn(C4CC4)c3c2Cl)C1 (stereo not given) | 6.11% [at 57.7 µM]
COc1ccc([C@@]2(O)c3c(ccc(CC=C(C)C)c3O)NC(=O)[C@@H]2OC)cc1 | 0.567% [at 57.7 µM]
C=CC(C)(C)c1[nH]c2ccccc2c1C[C@@H]1NC(=O)[C@H](Cc2c[nH]c3ccccc23)NC1=O | -7.02% [at 57.7 µM]
C[C@H](C/C=C/C(C)(C)O)[C@H]1CC[C@@]2(C)[C@@H]3[C@@H](O[C@@H]4O[C@H](CO)[C@@H](O)[C@H](O)[C@H]4O)C=C4C(CC[C@H](O)C4(C)C)[C@]3(C=O)CC[C@]12C (stereo not given in full) | -7.82% [at 30.2 µM]
CC(C)CCC[C@@H](C)[C@H]1CC[C@H]2[C@@H]3CC(=O)[C@H]4C[C@@H](O)CC[C@]4(C)[C@H]3CC[C@]12C | -2.93%
Cc1c(NC(=O)c2cc(C(N)=O)nc3cc(F)ccc23)c(C(F)(F)F)nn1Cc1ccc(C#N)cc1 | 0.0051% [at 30.2 µM]
CC(=O)O[C@@H]1[C@H](O[C@@H]2O[C@@H](CO)[C@H](O)[C@H]2O)[C@@H](O[C@@H]2O[C@@H](C)[C@H](O[C@@H]3OC[C@@H](O)[C@H](O)[C@H]3O)[C@@H](O)[C@H]2O)[C@H](OC(=O)[C@]23CCC(C)(C)C[C@H]2C2=CCC4[C@@]5(C)CC[C@H](O[C@@H]6O[C@H](C(=O)O)[C@@H](O)[C@H](O)[C@H]6O[C@@H]6O[C@H](CO)[C@H](O)[C@H](O)[C@H]6O)[C@@](C)(C=O)C5CC[C@@]4(C)[C@]2(C)CC3)O[C@@H]1C (stereo not given in full) | -9.52% [at 12.4 µM]
COc1ccc(CN2C(=O)C(=O)c3cc(S(=O)(=O)N4CCC[C@H]4COc4cccnc4)ccc32)cc1 | -7.66%
COc1cc2ncnc(Nc3ccc(F)c(Cl)c3)c2cc1NC(=O)/C=C/CN1CCCCC1 | -5.27%
CC1C(OC(=O)c2ccccc2)C(O)C2C(C(=O)O)=COC(OC3OC(CO)C(O)C(O)C3O)C12 (stereo not given) | -0.43% [at 57.7 µM]
CC(C)=CCC[C@](C)(O[C@@H]1O[C@H](CO)[C@@H](O)[C@H](O)[C@H]1O)[C@H]1CC[C@]2(C)[C@@H]1[C@H](O)CC1[C@@]3(C)CC[C@H](O)C(C)(C)C3[C@@H](O[C@@H]3O[C@H](CO)[C@@H](O)[C@H](O)[C@H]3O)C[C@]12C (stereo not given in full) | -1.33% [at 30.2 µM]
CC1(C)CCCC2(C)C(C(=O)O)=CCC12 (stereo not given) | -0.75%
C[C@@H]1C(=O)OC[C@H]2C(C(=O)O)=C[C@@H]3CC(C)(C)C[C@]312 | 5.74%
CC(O)c1cc(C(=O)N[C@@H](C)Cn2ccc(-c3ccc(C#N)c(Cl)c3)n2)n[nH]1 (stereo not given in full) | -4.95%

SMILES | activity change, negative = inhibition
Cc1cn(C2C=CC(CO)O2)c(=O)[nH]c1=O (stereo not given) | 2.6%
O=C(/C=C\c1ccc(O)cc1)N[C@@H](Cc1ccc(O)cc1)C(=O)O | 3.37% [at 57.7 µM]
CC1CCC2(C(=O)O)CCC3(C)C(=CCC4C5(C)CCC(OC(=O)/C=C/c6ccccc6)C(C)(C)C5CCC43C)C2C1C (stereo not given) | 0.715% [at 30.2 µM]
CC(=O)O[C@@H]1CC(C)=C2[C@H]1[C@H](C)CC[C@H]2/C=C(\C)C(=O)O | 1.84%
C[C@@H]1O[C@@H](O[C@@H]2[C@@H](O)[C@@H](O[C@]3(CO)O[C@H](CO)[C@@H](O)[C@@H]3OC(=O)/C=C/c3ccc(O)cc3)O[C@H](CO)[C@H]2OC(=O)/C=C/c2ccc(O)cc2)[C@H](O)[C@H](O)[C@H]1O[C@@H]1O[C@@H](C)[C@H](O[C@@H]2OC[C@](O)(CO)[C@H]2O)[C@@H](O)[C@H]1O | 0.266% [at 30.2 µM]
O=C(OC[C@H]1O[C@H](O[C@]2(CO)O[C@H](CO)[C@@H](O)[C@@H]2O)[C@H](O)[C@@H](O)[C@@H]1O)c1ccccc1 | -5.75% [at 57.7 µM]
CN(C)CCn1cc(S(=O)(=O)c2cccc(F)c2)c2cccnc21 | 1.67%
CC1CCC2C(C)(C)[C@@H](O)CC[C@]2(C)C12Cc1c(O)cc3c(c1O2)CN(C(CCC(=O)O)C(=O)O)C3=O (stereo not given in full) | 4.1% [at 57.7 µM]
CC(=O)c1ccc2c(c1)C(O)C(C(C)(C)O)O2 (stereo not given) | -4.68%
NCc1ccc(Nc2ncc(F)c(Nc3ccccc3)n2)cc1 | -4.3%
CC(=O)OC[C@H]1O[C@H](O[C@]2(CO)O[C@H](CO)[C@@H](OC(=O)/C=C/c3ccccc3)[C@@H]2O)[C@H](O)[C@@H](O)[C@@H]1O | 0.206% [at 57.7 µM]
COc1ccc(C(=O)C2CCN(CC(=O)N(Cc3nc4c(c(=O)[nH]3)COCC4)CC3CC3)CC2)cc1 | 2.32%
COc1cc(C)c(C(=O)O[C@H]2[C@@H](OC(C)=O)[C@H](n3ccc(=O)[nH]c3=O)O[C@@H]2CO)c(OC)c1 | -3.19% [at 57.7 µM]
O=C(c1ccc2nccnc2c1)N1CCCCC1 | -4.02%
O=C(N/N=C/c1ccc(O)c(O)c1)c1cc2ccccc2cc1O | -2.84% [at 30.2 µM]
CC(C)(O)C1CCC(C)(C2CCC3(C)C4CCC5C(C)(C(=O)OC6OC(CO)C(O)C(O)C6O)C(O)CC(O)C56CC46CCC23C)O1 (stereo not given) | -6.21% [at 30.2 µM]
CCN(CC)c1ccc2c(O)c(C=Nc3ccc(CC(=O)O)c(-c4c5c(nc6ccccc46)CCC(C(=O)NN)C5)c3)c(=O)oc2c1 (stereo not given) | 37.3%
CC1CC2OC3(OC2C(C)(C)O)C1C1(C)CCC24CC25CCC(O[C@@H]2OC[C@@H](O)[C@H](O)[C@H]2O)C(C)(C)C5CC=C4C1(C)C3O (stereo not given in full) | 1.42% [at 30.2 µM]
COc1cc(Nc2nc3ccccc3nc2NS(=O)(=O)c2ccc(NC(=O)c3ccc(OC)c(C)c3)cc2)cc(OC)c1 | -3.75%
Cc1cc(OCc2nc(-c3ccccc3Cl)cs2)ccc1OCC(=O)O | 6.5%
